# An excerpt weighted towards active compounds, which were near 2.8% of everything screened.
# PAFAH2 FP inh: PAFAH2 enzyme inhibitors, primary screen, biochemical, fluorescence polarization, human; Platelet-activating factor acetylhydrolase 2, cytoplasmic (Homo sapiens), Q99487; inhibition, % at 3.39 µM; AID 492956, 2010; recombinant PAFAH2, FP-rhodamine activity probe; 340,000 tested, 0.99% active;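 active = inhibition above the mean over all tested compounds plus 3 SD, cut at about 30% in these data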;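 also: inhibitors block probe labeling of enzyme so polarization drops; 0% = enzyme with DMSO and 100% = wells lacking PAFAH2 protein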
# DAGLB inhibitor: DAGLB lipase inhibitors, primary screen, biochemical, fluorescence, HTS; Diacylglycerol lipase-beta (Homo sapiens), Q8NCG7; HEK293T DAGLB membrane lysate, EnzChek fluorogenic substrate; 340,000 tested, 0.059% active; inhibition, % at 5.17 µM; AID 504411, 2011; in the data active = inhibition above about 34%;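 also: 0% = enzyme with vehicle and 100% = wells lacking enzyme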
# pPAFAH FP inh: pPAFAH enzyme inhibitors, primary screen, biochemical, fluorescence polarization, human. Platelet-activating factor acetylhydrolase (Homo sapiens), Q13093. recombinant pPAFAH, FP-rhodamine probe fluorescence polarization. inhibition, % at 3.39 µM. 330,000 tested, 1.5% active;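 active = inhibition above the mean inhibition across the screen plus 3 SD, cut at about 25% in these data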;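 also: inhibitors block binding of the rhodamine activity-based probe so polarization drops; 0% = enzyme with DMSO and 100% = wells lacking pPAFAH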
# PAFAH1B2 inh: PAFAH1B2 enzyme inhibitors, primary screen, biochemical, fluorescence polarization, human | Platelet-activating factor acetylhydrolase IB subunit alpha2 (Homo sapiens), P68402 | recombinant PAFAH1B2, FP-rhodamine activity probe | inhibition, % at 3.39 µM | 340,000 tested, 1.2% active;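 active = inhibition above the mean of all tested compounds plus 3 SD, cut at about 24% in these data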;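 also: 0% = enzyme with DMSO and 100% = wells lacking PAFAH1B2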
# HTRA1 inhibitor: HTRA1 serine protease inhibitors, primary screen, biochemical, fluorescence polarization, HTS; Q92743; recombinant HTRA1, FP-rhodamine activity-based probe; inhibition, % at 5.96 µM; 340,000 tested, 0.5% active; AID 504803, 2011; in the data active = inhibition above about 36%;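 also: 0% = enzyme with DMSO and 100% = wells lacking enzyme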
# Target sequence (Q92743 whole entry, looked up): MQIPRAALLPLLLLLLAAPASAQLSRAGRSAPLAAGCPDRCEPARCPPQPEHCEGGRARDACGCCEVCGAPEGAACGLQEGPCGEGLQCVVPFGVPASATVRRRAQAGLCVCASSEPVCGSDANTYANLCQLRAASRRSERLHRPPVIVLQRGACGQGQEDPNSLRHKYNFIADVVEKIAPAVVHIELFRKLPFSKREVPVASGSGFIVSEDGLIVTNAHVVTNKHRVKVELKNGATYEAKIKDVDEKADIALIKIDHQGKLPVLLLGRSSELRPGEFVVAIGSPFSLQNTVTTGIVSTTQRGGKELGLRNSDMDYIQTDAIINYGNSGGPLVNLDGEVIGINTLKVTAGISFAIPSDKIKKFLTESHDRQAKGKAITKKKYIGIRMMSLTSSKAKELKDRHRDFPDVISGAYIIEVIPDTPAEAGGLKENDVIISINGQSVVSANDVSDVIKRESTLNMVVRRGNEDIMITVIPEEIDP
# PAFAH1B3 FP inh: PAFAH1B3 enzyme inhibitors, primary screen, biochemical, fluorescence polarization, human; Platelet-activating factor acetylhydrolase IB subunit alpha1 (Homo sapiens), Q15102; recombinant PAFAH1B3, FP-rhodamine probe; inhibition, % at 3.39 µM; 340,000 tested, 0.28% active; AID 492972, 2010;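 active = inhibition above the screen-wide average of all tested compounds plus 3 SD, cut at about 25% in these data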;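 also: 0% = enzyme with DMSO only and 100% = wells lacking PAFAH1B3 protein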
# * hit, by the source's call; . = not tested or not shown.
SMILES,PAFAH2 FP inh,DAGLB inhibitor,pPAFAH FP inh,PAFAH1B2 inh,HTRA1 inhibitor,PAFAH1B3 FP inh
O=c1[nH]c(=O)n(Cc2ccccc2Cl)c(O)c1C=Nc1ccc(F)cc1,-3,0,5,-3,-1,7
CCN(CC)c1ccc(/C=C2\C(=O)NC(=O)N(Cc3ccco3)C2=O)cc1,13,4,6,-6,-40,-11
Cc1nc2ccc(Br)cc2c(=O)n1-c1ccc([N+](=O)[O-])c(C(F)(F)F)c1,-7,-1,-3,-2,-30,5
O=C(Cc1ccc(N(CCCl)CCCl)cc1)NC(Cc1ccc(Cl)cc1)C(=O)O (configuration not stated),5,0,5,60*,-2,6
CCN(CC)P(=O)(NC(=O)C(Cl)(Cl)Cl)N(CC)CC.[Cl-].[Cl-].[Cl-].[Nd+3],1,0,-4,7,1,6
CCCCn1c(NC(=O)c2ccc(Br)o2)c(C(=O)OCC)c2nc3ccccc3nc21,41*,-2,11,38*,14,77*
O=S(=O)(c1ccc(Cl)cc1)c1ccc(Cl)cc1,4,-6,-2,66*,-6,10
O=[N+]([O-])c1cccc(C2N3CCCN23)c1 (configuration not stated),-8,0,-2,5,8,7
CCCC[n+]1cc(=N)o[n-]1,-2,0,4,5,6,3
COC(=O)C1=C(c2ccc(F)cc2OCc2ccccc2)C[C@@H]2CC[C@H]1N2C(=O)NCC1CC1,11,-5,-2,2,-17,10
CCc1cc2c(s1)NC(=O)CN=C2c1cccs1,2,-2,33*,-1,-10,5
Cc1cccc(N2C(=O)/C(=C/c3ccc(N4CCN(C)CC4)o3)C(=O)NC2=S)c1C,-17,-3,8,-17,0,-23
NS(=O)(=O)c1ccc(-c2ccc(C=C3C(=O)NC(=O)NC3=O)o2)cc1,3,-1,0,-1,-1,9
C/C=C1/CN2[C@@H]3C4CO[C@@H]3c3c([nH]c5cc(OC)ccc35)[C@@H]2CC14 (some centres not stated),0,-1,6,2,3,6
CC(C)(C)c1ccc(S(=O)(=O)N2CC3CC(C2)c2cccc(=O)n2C3)cc1 (configuration not stated),8,-1,4,26*,-1,11
CCCCn1c(C)c(C(=O)OCC)c2c(CN3CCCC3)c(O)ccc21,5,-3,27*,-5,-5,-7
O=C1NC(=O)N(c2ccccc2)C(=O)/C1=C\c1ccc([N+](=O)[O-])o1,.,.,19,.,.,.
Cc1c(C(=O)O)cc(-c2ccccc2)n1Cc1ccccc1,1,4,4,28*,2,5
O=S(=O)(NC1CCCCCCC1)OCC(Cl)(Cl)Cl,7,-8,29*,48*,-12,-5
COc1ccc(CC2(CCc3ccncc3)C(=O)NC(=O)NC2=O)c(OC)c1,6,3,6,7,0,2
O=c1[nH]c(=S)n(Cc2ccc(F)cc2)c(O)c1C=NCCCn1ccnc1,-16,0,3,30*,0,-2
Cc1cc(OCC(=O)NC(Cc2ccc(Cl)cc2)C(=O)O)c2c3c(c(=O)oc2c1)CCCC3 (configuration not stated),9,5,5,30*,-22,8
O=C(O)c1c[nH]c2ccc(S(=O)(=O)N(CCCl)CCCl)cc12,15,0,-7,37*,9,5
O=C1NC(=O)C(=Cc2ccc(SC3CCCCC3)o2)C(=O)N1,45*,17,12,88*,-2,13
CC1C(c2cccs2)=[N+]([O-])C(C)(C(=O)c2ccc(F)cc2)N1O (configuration not stated),-3,-1,-4,5,-1,0
SMILES,PAFAH2 FP inh,DAGLB inhibitor,pPAFAH FP inh,PAFAH1B2 inh,HTRA1 inhibitor,PAFAH1B3 FP inh
O=C1NC(=O)N(CCNc2ncc(C(F)(F)F)cc2Cl)C(=O)C1Cc1ccc(Cl)cc1 (configuration not stated),2,11,7,29*,-10,13
O=c1[nH]c(=S)n(Cc2ccc(F)cc2)c(O)c1/C=N/N1CCCCCC1,-3,6,0,33*,-10,0
NS(=O)(=O)c1ccc(N=Nc2c(O)[nH]c(=S)[nH]c2=O)cc1,-2,1,7,3,6,8
O=C(N/N=C/c1c(O)n(Cc2ccc(F)cc2)c(=S)[nH]c1=O)c1ccncc1,-7,8,16,42*,-10,-9
CCN(CC)CCCOC(=O)C(OC(C)C)(c1ccccc1)c1ccccc1,-9,3,4,13,0,-4
CCOC(=O)[C@@]12C(=O)C(=O)N[C@]1(c1ccccc1)C1OCCCC12 (some centres not stated),5,-3,3,2,11,12
Cc1ccccc1N1C(=O)/C(=C/c2ccco2)C(=O)NC1=S,.,.,91*,.,.,.
O=C(O)c1cccc2c1NC(c1cccc([N+](=O)[O-])c1)C1CC(Sc3ccccc3[N+](=O)[O-])C(Cl)C21 (configuration not stated),37*,15,.,18,16,11
Cc1cc(OCC(=O)NCc2ccncc2)c2c3c(c(=O)oc2c1)CCC3,4,1,3,2,0,-6
NCC(O)c1cc(O)c(O)cc1F (configuration not stated),4,2,27*,1,3,2
O=S(=O)(NC1CCCC1)OCC(Cl)(Cl)Cl,8,-1,10,9,-6,-4
O=C(Cc1ccccc1)NC(Cc1ccc(Cl)cc1)C(=O)O (configuration not stated),-4,1,0,38*,-3,5
O=c1[nH]c(=O)n(Cc2ccc(F)cc2)c(O)c1C=NCCCn1ccnc1,5,1,7,5,2,2
O=c1[nH]c(=S)n(-c2ccccc2F)c(O)c1C=Nc1ccc(N2CCOCC2)cc1,33*,3,29*,8,12,1
O=P(O)(Oc1ccccc1)OC(c1ccccc1)C(F)(F)C(F)(F)F (configuration not stated),11,3,1,77*,3,4
O=C(c1cn(Cc2ccccc2)c2ccccc12)C1CC1,-3,-7,-5,3,-20,1

# Screening results: PubChem, The Scripps Research Institute Molecular Screening Center
